# NCOA2 inhibitor: inhibits human steroid receptor coactivator 2; HEK293 GAL4-SRC2 luciferase reporter, luminescence; Q15596; inhibition, % at 9 µM; 370,000 tested, 0.17% active;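 active means inhibition above the mean inhibition of all tested compounds plus 3 SD, set per campaign, cut at about 52% in these data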;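 further: 0% = DMSO treated cells and 100% = cells given Gossypol at 36 µM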
# NCOA3 inh: human NCOA3 inhibition | Q9Y6Q9 | 360,000 tested, 0.17% active | inhibition, % at 3.6 µM | HEK293 GAL4-SRC3 luciferase reporter, luminescence;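 active means inhibition above a per-campaign cutoff, the mean of all compounds plus 3 SD, cut at about 60% in these data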;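 further: 0% = DMSO-treated cells and 100% = gossypol-treated cells at 36 µM; higher means less SRC3-driven luciferase light from the GAL4 reporter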
# Gli-Sufu block: Gli-Sufu pathway antagonism | Sufu-KO-LIGHT fibroblasts, Gli luciferase reporter luminescence | inhibition, % at 5 µM | 340,000 tested, 0.74% active;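 active means inhibition above about 55%, limit read from the data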;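 further: 0% = DMSO-treated cells and 100% = wells with medium but no cells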
# LRH-1 inv ag: inverse agonists of human LRH-1 (NR5A2); O00482; HEK293T StAR-luciferase reporter, LRH-1 transfected, 24 h; inhibition, % at 3.6 µM; 360,000 tested, 0.13% active; AID 602396;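 active means inhibition above the mean inhibition of all tested compounds plus 3 SD, cut at about 73% in these data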;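 further: 0% = DMSO wells and 100% = reporter-only cells lacking LRH-1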
# Target sequence (O00482 whole entry, looked up): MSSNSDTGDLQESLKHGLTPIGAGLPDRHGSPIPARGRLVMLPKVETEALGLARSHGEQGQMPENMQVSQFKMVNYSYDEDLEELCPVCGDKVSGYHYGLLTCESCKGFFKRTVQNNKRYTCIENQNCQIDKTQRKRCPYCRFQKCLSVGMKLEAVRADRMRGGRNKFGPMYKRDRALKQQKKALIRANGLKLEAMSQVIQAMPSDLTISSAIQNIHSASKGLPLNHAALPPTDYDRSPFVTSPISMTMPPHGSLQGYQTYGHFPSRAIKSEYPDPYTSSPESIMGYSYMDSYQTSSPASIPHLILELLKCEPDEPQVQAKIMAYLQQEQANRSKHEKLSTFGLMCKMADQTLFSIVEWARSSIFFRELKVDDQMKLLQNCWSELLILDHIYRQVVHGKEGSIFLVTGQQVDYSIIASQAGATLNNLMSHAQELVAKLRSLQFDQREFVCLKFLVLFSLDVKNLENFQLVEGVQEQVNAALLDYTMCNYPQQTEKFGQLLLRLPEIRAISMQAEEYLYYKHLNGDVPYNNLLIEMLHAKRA
# NR2F2 inh: blocks human COUP-TFII nuclear receptor | AID 686940 | inhibition, % at 8.6 µM | HEK293T NGFI-A luciferase reporter, luminescence | P24468 | 370,000 tested, 0.7% active;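 active means inhibition above a per-plate cutoff, mean inhibition of test wells between control levels plus 3 SD, cut at about 38% in these data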;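 further: cells cotransfected with COUP-TFII expression vector driving the NGFI-A reporter; 0% = median of COUP-TF2 test wells and 100% = reporter-only cells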
# SRC1 inh: human NCOA1 inhibition. AID 588354. inhibition, % at 3.6 µM. 360,000 tested, 0.12% active. HEK293 GAL4-SRC1 luciferase reporter, luminescence. Q15788;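 active means inhibition above the campaign mean plus 3 SD, with each screening campaign given its own cutoff, cut at about 60% in these data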;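 further: 0% = DMSO treated cells and 100% = gossypol at 36 µM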
# Gal4-VP16 ctr: VP16 inhibition counter-screen for COUP-TFII; shares compounds with NR2F2 inh; HEK293 Gal4-VP16 luciferase reporter, luminescence; inhibition, % at 8.5 µM; 2,500 tested, 25% active; AID 687007; in the data active means inhibition above about 13%
# NR2F2 inh conf: confirmation of human COUP-TFII (NR2F2) inhibitors. shares compounds with NR2F2 inh. HEK293 NGFI-A luciferase reporter, luminescence. inhibition, % at 8.5 µM. 2,500 tested, 45% active;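 active means mean inhibition over three repeats above a set limit taken from the earlier primary screen, cut at about 38% in these data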;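 further: 100% = cells given the luciferase reporter alone without the COUP-TF2 vector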
# * hit, by the source's call; x = no result shown. Hits are enriched below; roughly 1.3% of the tested compounds scored in any of these assays.
SMILES,NCOA2 inhibitor,NCOA3 inh,Gli-Sufu block,LRH-1 inv ag,NR2F2 inh,SRC1 inh,Gal4-VP16 ctr,NR2F2 inh conf
Cc1cccc(-n2ncc3c2CCCC3NC(=O)C2(C(N)=O)CC2)c1C (centres undefined),28,30,63*,51,66*,28,4,52*
CN(CCCC(=O)Nc1ccncc1)S(=O)(=O)c1ccc(Cl)cc1,8,9,36,1,52*,13,4,30
COc1ccc(OC)c(/C=C/c2ccc3cccc(O)c3n2)c1,-26,-3,x,1,2,-5,x,x
COC(=O)C1CN(Cc2ccccc2)CCS(=O)(=O)N1Cc1cccc(Cl)c1 (centres undefined),23,x,x,x,-14,x,x,x
Cc1ccc(NC(=O)CNc2ccc(Cl)c(Cl)c2)cc1S(=O)(=O)N(C)C,-2,24,-5,5,54*,3,-5,40*
O=C(CSc1nnc(-c2cccnc2)s1)Nc1ccnc2ccccc12,41,36,13,51,65*,26,7,62*
CCOC(=O)N1CCC(NC(=O)C2CCN(Cc3nc(-c4ccc(CC)cc4)oc3C)CC2)CC1,16,-22,-12,18,-6,-3,x,x
C=C1C(=O)O[C@@H]2C[C@@H](C)[C@@H]3C=CC(=O)[C@@]3(C)[C@@H](OC(C)=O)[C@H]12,83*,x,96*,x,86*,x,94*,105*
O=C(Nc1nc(-c2ccc(F)cc2)cs1)C1CCN(C(=O)c2ccc(F)cc2)CC1,30,2,41,1,58*,3,4,46*
CN1/C(=C\C(=O)Nc2ccc(Cl)cc2)C(C)(C)c2ccccc21,-13,-7,-9,-3,-4,1,x,x
CCOC(=O)C1=NOC(C(=O)NCCO)(C(=O)C2CC2)C1 (centres undefined),1,x,x,x,-3,x,x,x
O=C1C(N2CCOCC2)=C(n2nnc3ccccc32)C(=O)c2ccccc21,58*,25,-13,20,39*,-20,19*,31
COc1ccc(C(=O)O/N=C(\N)c2ccccn2)cc1,42,-38,-25,-22,48*,-33,-168,-104
Cc1ccc(C(=O)O/N=C(\N)c2ccccn2)cc1,57*,-62,-22,-16,57*,-22,-157,-110
O=C(Nc1ccc(Oc2ccccc2)cc1)c1csc([C@H]2C[C@H](O)[C@@H](CO)O2)n1,17,10,x,44,77*,11,-4,61*
CCOC(=O)Cn1cc(CN2C(C(=O)OC)CN(C3CC3)CCS2(=O)=O)nn1 (centres undefined),-17,x,x,x,-3,x,x,x
COC(=O)C1CN(Cc2ccc(Cl)cc2)CCS(=O)(=O)N1Cc1cn(Cc2ccc(F)cc2)nn1 (centres undefined),-3,x,x,x,-1,x,x,x
O=C(C1CCCN(S(=O)(=O)c2cccs2)C1)N1CCN(Cc2ccccc2)CC1 (centres undefined),0,x,x,x,-10,x,x,x
COc1ccc(N(C(=O)Cc2cccs2)C(C(=O)NC2CCCC2)c2ccncc2)cc1 (centres undefined),5,-7,12,-28,-19,-33,x,x
COc1cccc(N(C(=O)c2cnccn2)C(C(=O)NC2CCCCC2)c2ccc(Cl)cc2)c1 (centres undefined),-5,-4,13,1,2,3,x,x
COc1ccc2[nH]c(=O)c3c(c2c1)OC(C)(C)C=C3,63*,44,-31,20,44*,47,0,25
Cc1cc2c(NCc3ccccc3)ncnc2s1,29,24,41,26,49*,30,-4,26
Cc1ccc(/C=C2\SC(=S)N(CCCC(=O)NC3CCCC3)C2=O)cc1,89*,57,16,34,42*,59,12,21
C[C@H](O)[C@@H]1CN2CCc3c([nH]c4c(-c5ccc6c(c5)OCO6)cccc34)[C@@H]2C[C@@H]1N(C)C(=O)c1ccccc1F,6,x,x,x,-11,x,x,x
O=C(OCCN1C(=O)c2cccc3c(N4CCOCC4)ccc(c23)C1=O)c1ccccc1Cl,25,22,31,8,66*,15,-4,23
SMILES,NCOA2 inhibitor,NCOA3 inh,Gli-Sufu block,LRH-1 inv ag,NR2F2 inh,SRC1 inh,Gal4-VP16 ctr,NR2F2 inh conf
COc1ccc(N2CC(C)Cn3c2nc2c3c(=O)n(Cc3ccccc3)c(=O)n2C)c(OC)c1 (centres undefined),-4,5,21,-26,-4,19,x,x
O=C(Cn1cnc2ccccc2c1=O)N1CCN(C(=O)C2CCCO2)CC1 (centres undefined),-14,x,x,x,-9,x,x,x
OC(CNc1ncnc2sccc12)c1ccccc1 (centres undefined),-17,-52,28,-57,40*,-55,-150,-35
O=C(NCCCc1ccccc1)[C@H](CO)NC1(C(=O)NCCc2c[nH]c3ccccc23)CCCCC1,x,x,x,x,15,x,x,x
COc1ccc(/C=C2\CC3(OC(=O)c4cccc(F)c4)CCCN2C3)cc1 (centres undefined),-28,x,x,x,15,x,x,x
CC1CCN(C(=O)c2ccc3c(c2NCCO)C(=O)c2ccccc2C3=O)CC1,17,7,6,-4,2,1,x,x
CCOCCCNC(=O)C1CCN(S(=O)(=O)c2cc3c(cc2Br)CCN3C(=O)CC)CC1,-24,x,x,x,13,x,x,x
CC1(Cc2ccc3ccccc3n2)C(=O)Nc2ccc(OC(F)(F)F)cc21 (centres undefined),14,-1,x,16,90*,-1,0,10
C=CCOC(=O)Nc1snnc1C,-11,10,-8,-4,16,-2,x,x
OC[C@@H]1CN(Cc2ccc(F)cc2)C[C@H](n2cnc3c(Nc4ccccc4)ncnc32)O1,-6,-8,x,9,7,-13,x,x
CCC[C@@H](/C=C/C(=O)OC(C)(C)C)Sc1ccc(OC)cc1,-24,x,x,x,-11,x,x,x
COc1ccc(-c2noc(CCCC(=O)O)n2)cc1,77*,46,43,51,83*,31,81*,80*
CCOC(=O)[C@]12CCCC=C1N(Cc1ccc(OC)cc1)C(=O)[C@@H]2CC(=O)NCCCN1CCCC1=O,-17,x,x,x,-21,x,x,x
COc1ccc(N(C(C)C(=O)N2CCC(Cc3ccccc3)CC2)S(C)(=O)=O)cc1 (centres undefined),24,24,33,11,42*,19,-3,30
Cc1ccc(C=Nn2c(-c3n[nH]c4c3CCC4)n[nH]c2=S)s1,11,x,x,x,-30,x,x,x
CN1/C(=C\C(=O)COC(=O)CN2C(=O)C3CC=CCC3C2=O)C(C)(C)c2ccccc21 (centres undefined),4,12,9,7,-17,-4,x,x
CCC(Sc1nc(=O)cc(N)n1-c1cccc(C)c1)C(=O)Nc1cc(C)on1 (centres undefined),-2,18,-29,15,43*,11,-3,12

# High-throughput results deposited in PubChem by several laboratories.
